IL-1B inflam inh = qHTS for Inhibitors of Inflammasome Signaling: IL-1-beta AlphaLISA Primary Screen. THP-1 LPS/ATP IL-1B secretion, AlphaLISA, 16 h; hits give low values. activity change, % at 57.5 µM. actives 4.7% (n = 360,000). AID 743279, 2014; in the data active means activity change below about -50%; inconclusive means mostly about -30% to -49%
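THP-1 cells pretreated 1 hr with compounds (up to 57.5 uM final), then stimulated with LPS (250 ng/mL final) plus ATP (1.25 mM final); secreted IL-1B measured by AlphaLISA after 16 hr, decreased signal indicating inhibition.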
HepG2 tox = qHTS for Inhibitors of TGF-b: Cytotox Counterscreen; HepG2 CAGA-GFP viability, ATP luminescence, 18 h; actives 0.76% (n = 410,000); Potency, µM (doses to about 46.1 µM), most hits filed as cytotoxic
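CellTiter-Glo luminescence gave cytotoxicity after 18 hours at 37 degrees C. The cells were HepG2 CAGA-GFP in 1% FBS DMEM, stimulated with 500 pg/mL TGF-beta after compound addition. %Activity was normalised to no-cell wells (complete cell-killing) and DMSO (no toxicity), and curves were fitted and classified.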
TGFb SMAD3 inh = qHTS for Inhibitors of TGF-b; HepG2 CAGA-GFP TGF-b/SMAD3 reporter, GFP fluorescence, 18 h; TGF-beta stimulated, 500 pg/mL final; Potency, µM (series often up to 46.1 µM), actives largely listed as inhibitors; actives 1.2% (n = 410,000); AID 588855, 2011; further: nearly all actives have a fitted effect of over 65% in size
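Using HEPG2 CAGA-GFP reporter cells at 1000 cells/well, we pinned test compounds, stimulated with recombinant TGF-beta (500 pg/mL final) and measured total well GFP after 18 h.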
S2 tox = Viability Counterscreen for Primary qHTS for Inhibitors of ATXN expression; S2 cells (HEK-293 line with an ATXN2-luciferase reporter) viability, CellTiter-Fluor protease fluorescence, 24 h; Potency, µM (series often up to 56.7 µM), usual class: cytotoxic; actives 0.49% (n = 400,000); AID 651635, 2014; further: nearly all actives have a fitted effect of over 40% in size
ATXN2 expr inh = Primary qHTS for Inhibitors of ATXN expression; HEK-293 ATXN2-luciferase reporter, luminescence, 24 h; Potency, µM (series often up to 57 µM), hits mostly inhibitors; actives 0.72% (n = 360,000); AID 1745845, 2022; further: nearly all actives have a fitted effect of over 55% in size
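qHTS (up to 57 uM final) was run with 24 h compound exposure of reporter cells at 37 °C. Each well was multiplexed: SteadyGlo luminescence measured ATXN2-luciferase expression after a fluorogenic Gly-Phe-AFC viability readout (25 uM final).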
Each line names hits and unclear results; the compound was inactive in the other large screens. Sampled rows, rich in hits. Any-hit rate of the full collection: about 5.7%. Unless noted, the call rests on the fitted dose curve; in most records, active means well fitted curve in the direction sought with a large enough effect; inconclusive means small, poorly fitted or top-dose-only effect, or another doubt; inactive means no such curve, though single readings can be large; an effect the other way counts as inactive or inconclusive.

CC(C)(CNC(=O)C1c2ccccc2-c2ccccc21)N1CCOCC1	IL-1B inflam inh -67.7, S2 tox inconclusive
CC(C)N(C(=O)[C@H]1C[C@H](CC(=O)NCCN2CCOCC2)C(=O)N2CCc3c([nH]c4ccc(Cl)cc34)[C@]12C)C(C)C	IL-1B inflam inh inconclusive, TGFb SMAD3 inh inconclusive
COc1ccc(-c2cc(C(F)(F)F)nc(N)n2)cc1	none
CCCCC(=O)NC(c1ccc(OC)cc1)c1ccc2cccnc2c1O (centres undefined)	TGFb SMAD3 inh inconclusive, S2 tox inconclusive (no result: ATXN2 expr inh)
c1ccc(-c2ccccc2OCCCCN2CCCCC2)cc1	IL-1B inflam inh -63, S2 tox inconclusive
CCCOP(=O)(c1ccc(N(C)C)cc1)C(O)c1ccc(Cl)cc1Cl (centres undefined)	IL-1B inflam inh -79
CN(C)CCNC(=O)c1ccc(COc2ccc(Cl)cc2Cl)cc1	HepG2 tox 11.2µM, TGFb SMAD3 inh inconclusive, S2 tox inconclusive, ATXN2 expr inh inconclusive
C[C@H]1CN([C@@H](C)CO)S(=O)(=O)c2ccc(/C=C/c3ccccc3)cc2O[C@H]1CN(C)C(=O)NC1CCCCC1	IL-1B inflam inh -55, TGFb SMAD3 inh inconclusive, S2 tox inconclusive, ATXN2 expr inh inconclusive
CN(CC(=O)Nc1cccc(F)c1)C(=O)/C=C/c1ccc2ccccc2n1	IL-1B inflam inh -51, TGFb SMAD3 inh inconclusive
CC1=NCCN1S(=O)(=O)c1c(C(C)C)cc(C(C)C)cc1C(C)C	IL-1B inflam inh -58.5
CC(O)(c1cccc(F)c1)c1nc(-c2cc3ccccc3o2)cs1 (centres undefined)	TGFb SMAD3 inh inconclusive, S2 tox inconclusive
Cc1ccccc1C(=O)Nc1ccc(C(=O)N2CCCC(O)c3cc(Cl)ccc32)c(C)c1 (centres undefined)	none (no result: IL-1B inflam inh, HepG2 tox, TGFb SMAD3 inh)
COCCN1CCN(Cc2cn(C)nc2-c2ccc(Oc3ccccc3)cc2)CC1	IL-1B inflam inh inconclusive
CCC1(c2ccccc2)NC(=O)N(CC(=O)NC2CCCC2)C1=O (centres undefined)	none
O=C(NCC(c1cccs1)N1CCOCC1)c1cc([N+](=O)[O-])cc([N+](=O)[O-])c1 (centres undefined)	IL-1B inflam inh -62.4
COc1ccc(NC(=O)CNC(=O)CC23CC4CC(CC(C4)C2)C3)c(OC)c1	none
N#C/C(=C\c1ccccc1[N+](=O)[O-])C(=O)NCc1ccccc1	none
NC(N)=Nc1nc(CSCCC(N)=NS(N)(=O)=O)cs1	none (no result: IL-1B inflam inh, HepG2 tox, TGFb SMAD3 inh, S2 tox)
NC(N)=N/N=C/c1ccc(OCc2ccc(Cl)cc2)cc1	IL-1B inflam inh -94, HepG2 tox 10µM, TGFb SMAD3 inh inconclusive, S2 tox 32µM, ATXN2 expr inh inconclusive
COCCCN=Cc1c(C)[nH]n(-c2ccc(Br)c(C)c2)c1=O	TGFb SMAD3 inh inconclusive
COc1ccc(/C=C2/SC(=S)N(CCCC(=O)Nc3cccc(O)c3)C2=O)cc1	IL-1B inflam inh -79, TGFb SMAD3 inh inconclusive, ATXN2 expr inh inconclusive
OC(c1ccc2c(c1)CN(Cc1ccc3nsnc3c1)CCO2)C1CCCCC1 (centres undefined)	none (no result: IL-1B inflam inh, HepG2 tox, TGFb SMAD3 inh, ATXN2 expr inh)
N/C(=N\OC(=O)c1ccc([N+](=O)[O-])cc1)c1cccnc1	TGFb SMAD3 inh inconclusive
CC(=O)Nc1sc2c(c1C#N)CCCC2	none
CCN(c1ccccc1)S(=O)(=O)c1ccc(OC)c(NC(=O)Cn2cnc3c2c(=O)n(C)c(=O)n3C)c1	TGFb SMAD3 inh 2.82µM
Nc1cc(C(F)(F)F)ccc1S	none (no result: IL-1B inflam inh, HepG2 tox, TGFb SMAD3 inh)
COc1ccccc1CNC(=O)c1ccc(-c2ccccc2C(F)(F)F)o1	TGFb SMAD3 inh inconclusive

Compound activity deposited in PubChem BioAssay by National Center for Advancing Translational Sciences (NCATS).
